“And” between values parts separate entries of the source, which are not always exact repeats. Equal values may be shown once. About 2,000 (36%) of roughly 5,500 compounds were called active. About 18% were inconclusive and are not listed. Rule as the data show it: active = normalized growth mostly below about 0.91 (no sharp cut-off); inconclusive = no clear call, values can overlap the other calls; inactive = mostly above about 0.92. The list shows a part of the results.
Experiment: chemical genetic growth profiling, strain panel (AID 1159580);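 also: tested at 20 µM; growth read once vehicle control cultures reached saturation at 30 °C; 1 = growth at the plate median or of vehicle wells; lower values mean less growth of the strain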
Details: growth OD

Measured: normalized growth

CC/C(=C(\c1ccccc1)c1ccc(OCCN(C)C)cc1)c1ccccc1
inactive: S. cerevisiae deletion strains, locus YNL175C, strain NOP13, hits give low values 0.968 | S. cerevisiae deletion strains, locus YNL183C, strain NPR1, hits give low values 0.901 | S. cerevisiae deletion strains, locus YNL250W, strain rad50, hits give low values 0.999 | S. cerevisiae deletion strains, locus YNL271C, strain bni1, hits give low values 0.953 | S. cerevisiae deletion strains, locus YNL322C, strain KRE1 (second series), hits give low values 1.07 | S. cerevisiae deletion strains, locus YOR231W, strain MKK1, hits give low values 0.894 | S. cerevisiae deletion strains, locus YPR141C, strain kar3, hits give low values 1.04
active: S. cerevisiae deletion strains, locus YNL153C, strain GIM3, hits give low values 0.0543 | S. cerevisiae deletion strains, locus YNL197C, strain WHI3, hits give low values 0.704 | S. cerevisiae deletion strains, locus YNL209W, strain ssb2, hits give low values 0.1 | S. cerevisiae deletion strains, locus YNL224C, strain SQS1, hits give low values 0.206 | S. cerevisiae deletion strains, locus YNL233W, strain BNI4, hits give low values 0.0506 | S. cerevisiae deletion strains, locus YNL248C, strain rpa49, hits give low values 0.555 | S. cerevisiae deletion strains, locus YNL298W, strain CLA4, hits give low values 0.744 | S. cerevisiae deletion strains, locus YNL307C, strain MCK1, hits give low values 0.0675 | S. cerevisiae deletion strains, locus YNL322C, strain KRE1, hits give low values 0.0467 and 0.567 | S. cerevisiae deletion strains, locus YNR049C, strain mso1, hits give low values 0.0842 | S. cerevisiae deletion strains, locus YNR052C, strain pop2, hits give low values 0.0611 | S. cerevisiae deletion strains, locus YOL006C, strain TOP1, hits give low values 0.0917 | S. cerevisiae deletion strains, locus YOL012C, strain htz1 0.187 | S. cerevisiae deletion strains, locus YOL147C, strain pex11, hits give low values 0.0578 | S. cerevisiae deletion strains, locus YOR001W, strain rrp6, hits give low values 0.431 | S. cerevisiae deletion strains, locus YOR061W, strain CKA2, hits give low values 0.0446 | S. cerevisiae deletion strains, locus YOR069W, strain VPS5, hits give low values 0.0459 | S. cerevisiae deletion strains, locus YOR070C, strain gyp1, hits give low values 0.0646 | S. cerevisiae deletion strains, locus YOR080W, strain dia2, hits give low values 0.408 | S. cerevisiae deletion strains, locus YOR083W, strain WHI5 (second series), hits give low values 0.185 | S. cerevisiae deletion strains, locus YOR083W, strain WHI5, hits give low values 0.0831 | S. cerevisiae deletion strains, locus YOR106W, strain vam3, hits give low values 0.0773 | S. cerevisiae deletion strains, locus YOR136W, strain idh2, hits give low values 0.0725 | S. cerevisiae deletion strains, locus YOR144C, strain elg1, hits give low values 0.0595 | S. cerevisiae deletion strains, locus YOR184W, strain ser1, hits give low values 0.0775 | S. cerevisiae deletion strains, locus YOR265W, strain rbl2, hits give low values 0.0798 | S. cerevisiae deletion strains, locus YOR270C, strain vph1, hits give low values 0.136 | S. cerevisiae deletion strains, locus YOR290C, strain snf2, hits give low values 0.125 | S. cerevisiae deletion strains, locus YOR316C, strain cot1, hits give low values 0.0588 | S. cerevisiae deletion strains, locus YPL051W, strain arl3, hits give low values 0.136 | S. cerevisiae deletion strains, locus YPL055C, strain LGE1, hits give low values 0.0697 | S. cerevisiae deletion strains, locus YPL078C, strain atp4, hits give low values 0.288 | S. cerevisiae deletion strains, locus YPL106C, strain sse1, hits give low values 0.114 | S. cerevisiae deletion strains, locus YPL240C, strain hsp82, hits give low values 0.106 | S. cerevisiae deletion strains, locus YPL241C, strain CIN2, hits give low values 0.0469 | S. cerevisiae deletion strains, locus YPL256C, strain CLN2, hits give low values 0.815 | S. cerevisiae deletion strains, locus YPR119W, strain clb2, hits give low values 0.0696 | S. cerevisiae deletion strains, locus YPR163C, strain tif3, hits give low values 0.0696 | S. cerevisiae deletion strains, locus YPR167C, strain met16, hits give low values 0.0609 | S. cerevisiae deletion strains, strain wtn01, hits give low values 0.0608 | S. cerevisiae strains, strain wild type, hits give low values 0.0464

From PubChem BioAssay AID1159580 (chemical genetic matrix, 2015)
